Test [1] in a line: NCI Yeast Anticancer Drug Screen. Data for the rad50 strain (AID 155).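 Further: 0% = growth of vehicle-only cultures of the same strain.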 The settings on record: S. cerevisiae rad50 strain growth inhibition, active compounds read high. In a few lines:
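Compounds were tested on a yeast strain with an engineered DNA damage repair alteration; the reported value is growth inhibition normalised to vehicle treatment.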

Test [2] in a line: NCI Yeast Anticancer Drug Screen. Data for the mec2-1 strain (AID 157). Conditions: S. cerevisiae mec2-1 strain, active compounds read high. Summed up:
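Readout is yeast growth inhibition, normalised to vehicle-treated controls, in the mec2-1 strain exposed to compound.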

Test [3] can be described thus: NCI Yeast Anticancer Drug Screen. Data for the sgs1 mgt1 strain (AID 161).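 Further: 0% = growth of cultures given vehicle only.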 The settings on record: S. cerevisiae sgs1 mgt1 strain, active compounds read high. In a few lines:
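This yeast growth screen uses a strain with defined DNA-repair lesions; compound-treated growth is compared with vehicle-treated growth.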

A short description of test [4]: NCI Yeast Anticancer Drug Screen. Data for the cln2 rad14 strain (AID 165).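 Further: 0% = growth equal to vehicle treated cultures.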 The settings on record: S. cerevisiae cln2 rad14 strain, active compounds read high. Summed up: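 Relative to vehicle controls, growth inhibition of compound-treated cln2 rad14 yeast was recorded.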
A short description of test [5]: NCI Yeast Anticancer Drug Screen. Data for the bub3 strain (AID 167). Conditions: S. cerevisiae bub3 mutant strain, active compounds read high. In a few lines:
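Growth of a checkpoint-deficient yeast mutant is measured after compound exposure. Values represent inhibition relative to vehicle.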

The nature of test [6]: NCI Yeast Anticancer Drug Screen. Data for the mlh1 rad18 strain (AID 175). The settings on record: S. cerevisiae mlh1 rad18 strain growth inhibition, active compounds read high. In a few lines:
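Test agents were incubated with a yeast strain of defined genotype (DNA damage repair defect). Inhibition of growth was derived by comparison with vehicle-exposed cultures.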

The mark [7] stands for this setting: at 5.0 µM (retest, dose inferred, filed as 0.5).
[8] abbreviates: at 50.0 µM (retest, dose inferred, filed as 5.0).

Compounds without any hit were thinned out: in the full panel of roughly 79,000, 15% have a hit. Unmarked numbers belong to inactive results. The source made the active and inactive calls. No stated cut-off is given here; in the data, active means growth inhibition above about 70%; inactive means the rest.

For `CN(CCC1CCCCC1)CCC1CCCCC1`, the growth inhibition in test [1] (setting [7]) is 21%; in test [1] (setting [8]) it was 89% (active); in test [1] (at 50.0 µM), 97.9% (active); in test [2] (setting [7]), 9%; in test [2] (setting [8]), 72% (active); in test [2] (at 50.0 µM), 80.3% (active). Further, the growth inhibition in test [3] (setting [7]) is 35%; in test [3] (setting [8]), 97% (active); in test [3] (at 50.0 µM), 97.2% (active); in test [4] (setting [7]), 14%; in test [4] (setting [8]) it was 73% (active); in test [4] (at 50.0 µM), 77.6% (active). For the same molecule, the growth inhibition in test [5] (setting [7]) is 30%; in test [5] (setting [8]), 97% (active); in test [5] (at 50.0 µM), 96.5% (active); in test [6] (setting [7]), 11%; in test [6] (setting [8]), 89% (active); in test [6] (at 50.0 µM) it was 93.6% (active).

`CCN(CC)CCCC(C)Nc1c2ccccc2nc2c(C)cc(Br)cc12` (stereo not given): the growth inhibition in test [1] (setting [7]) was 2%; in test [1] (setting [8]), 72% (active); in test [1] (at 50.0 µM), 58%; in test [2] (setting [7]), 8%; in test [2] (setting [8]), 61%; in test [2] (at 50.0 µM), 39.5%. Besides, the growth inhibition in test [3] (setting [7]) was 17%; in test [3] (setting [8]), 76% (active); in test [3] (at 50.0 µM), 63.1%; in test [4] (setting [7]), 19%; in test [4] (setting [8]), 66%; in test [4] (at 50.0 µM), 91.2% (active). The growth inhibition in test [5] (setting [7]) is 17%; in test [5] (setting [8]), 71% (active); in test [5] (at 50.0 µM), 36.9%; in test [6] (setting [7]), 8%; in test [6] (setting [8]), 69%; in test [6] (at 50.0 µM) it was 50.1%.

Take `COc1ccccc1/C=C1\Sc2scc(-c3ccc(O)c(O)c3)[n+]2C1=O`: the growth inhibition in test [1] (setting [7]) was -5%; in test [1] (setting [8]), 99% (active); in test [1] (at 50.0 µM), 98.9% (active); in test [2] (setting [7]), -8%; in test [2] (setting [8]) it was 99% (active); in test [2] (at 50.0 µM), 98.9% (active). Besides, the growth inhibition was -11% in test [3] (setting [7]); 99% (active) in test [3] (setting [8]); 99.3% (active) in test [3] (at 50.0 µM); -7% in test [4] (setting [7]); 99% (active) in test [4] (setting [8]); 97.2% (active) in test [4] (at 50.0 µM). The growth inhibition in test [5] (setting [7]) is -14%; in test [5] (setting [8]), 99% (active); in test [5] (at 50.0 µM) it was 98.8% (active); in test [6] (setting [7]) it was 7%; in test [6] (setting [8]), 99% (active); in test [6] (at 50.0 µM) it was 99% (active).

For `O=C(O)c1ccccc1/C=N/O`, the growth inhibition in test [1] (setting [7]) is 1%; in test [1] (setting [8]), -4%; in test [1] (at 50.0 µM) it was 1.5%; in test [2] (setting [7]), 2%; in test [2] (setting [8]), -2%; in test [2] (at 50.0 µM), -4.2%. Moreover, the growth inhibition in test [3] (setting [7]) is 0%; in test [3] (setting [8]), -2%; in test [3] (at 50.0 µM), 3%; in test [4] (setting [7]), -2%; in test [4] (setting [8]), 1%; in test [4] (at 50.0 µM), 93% (active). In addition, the growth inhibition in test [5] (setting [7]) was 0%; in test [5] (setting [8]) it was -1%; in test [5] (at 50.0 µM) it was 4.4%; in test [6] (setting [7]), 0%; in test [6] (setting [8]), -3%; in test [6] (at 50.0 µM), 6.7%.

`OC1(c2ccccc2)CCC2CCCCC2C1` (stereo not given): the growth inhibition was 3% in test [1] (setting [7]); 32% in test [1] (setting [8]); 94.4% (active) in test [1] (at 50.0 µM); -4% in test [2] (setting [7]); 52% in test [2] (setting [8]); 96.5% (active) in test [2] (at 50.0 µM). The growth inhibition in test [3] (setting [7]) is 2%; in test [3] (setting [8]), 69%; in test [3] (at 50.0 µM), 90.5% (active); in test [4] (setting [7]), -10%; in test [4] (setting [8]), 8%; in test [4] (at 50.0 µM), 89.5% (active). The growth inhibition in test [5] (setting [7]) is 4%; in test [5] (setting [8]), 49%; in test [5] (at 50.0 µM) it was 88.5% (active); in test [6] (setting [7]) it was -14%; in test [6] (setting [8]) it was 63%; in test [6] (at 50.0 µM), 81.2% (active).

As to `C/C(=N\NC(=S)Nc1ccc([N+](=O)[O-])cc1)c1nc2ncccc2[nH]1`, the growth inhibition was -8% in test [1] (setting [7]); 71% (active) in test [1] (setting [8]); 72.3% (active) in test [1] (at 50.0 µM); -22% in test [2] (setting [7]); 89% (active) in test [2] (setting [8]); 61% in test [2] (at 50.0 µM). For the same molecule, the growth inhibition was -14% in test [3] (setting [7]); 70% (active) in test [3] (setting [8]); 62.2% in test [3] (at 50.0 µM); 5% in test [4] (setting [7]); 93% (active) in test [4] (setting [8]); 67.2% in test [4] (at 50.0 µM). The growth inhibition in test [5] (setting [7]) is -35%; in test [5] (setting [8]) it was 95% (active); in test [5] (at 50.0 µM), 75.5% (active); in test [6] (setting [7]), 4%; in test [6] (setting [8]), 92% (active); in test [6] (at 50.0 µM), 60.1%.

As to `C/C=C/C1=C(Cl)C(=O)[C@@H](Cl)[C@@]1(O)C(=O)OC`, the growth inhibition is 48% in test [1] (setting [7]); 97% (active) in test [1] (setting [8]); 87% (active) in test [1] (at 50.0 µM); 61% in test [2] (setting [7]); 99% (active) in test [2] (setting [8]); 90.1% (active) in test [2] (at 50.0 µM). In addition, the growth inhibition was 78% (active) in test [3] (setting [7]); 99% (active) in test [3] (setting [8]); 91% (active) in test [3] (at 50.0 µM); 21% in test [4] (setting [7]); 97% (active) in test [4] (setting [8]); 79.2% (active) in test [4] (at 50.0 µM). Moreover, the growth inhibition in test [5] (setting [7]) is 66%; in test [5] (setting [8]) it was 95% (active); in test [5] (at 50.0 µM) it was 87.3% (active); in test [6] (setting [7]), 85% (active); in test [6] (setting [8]), 99% (active); in test [6] (at 50.0 µM) it was 90.2% (active).

Turning to `N#CC(C(=O)CCc1nc2ccccc2[nH]1)c1c(Cl)cccc1Cl` (stereo not given), the growth inhibition in test [1] (setting [7]) is -14%; in test [1] (setting [8]), 19%; in test [1] (at 50.0 µM), -21.2%; in test [2] (setting [7]) it was 4%; in test [2] (setting [8]) it was 12%; in test [2] (at 50.0 µM), 8.05%. The growth inhibition in test [3] (setting [7]) was 7%; in test [3] (setting [8]), 2%; in test [3] (at 50.0 µM) it was 19.6%; in test [4] (setting [7]) it was -5%; in test [4] (setting [8]), 3%; in test [4] (at 50.0 µM), -30.1%. The growth inhibition in test [5] (setting [7]) is -2%; in test [5] (setting [8]), 6%; in test [5] (at 50.0 µM), 6.75%; in test [6] (setting [7]), -1%; in test [6] (setting [8]), 0%; in test [6] (at 50.0 µM), 16.1%.

Turning to `NC(=O)C1CCN(N=Nc2c(-c3ccccc3)n[nH]c2-c2ccccc2)CC1`, the growth inhibition in test [1] (setting [7]) was 79% (active); in test [1] (setting [8]), 99% (active); in test [1] (at 50.0 µM), 99.4% (active); in test [2] (setting [7]) it was 99% (active); in test [2] (setting [8]), 100% (active); in test [2] (at 50.0 µM) it was 99.5% (active). Further, the growth inhibition is 99% (active) in test [3] (setting [7]); 100% (active) in test [3] (setting [8]); 99.5% (active) in test [3] (at 50.0 µM); 99% (active) in test [4] (setting [7]); 99% (active) in test [4] (setting [8]); 99.3% (active) in test [4] (at 50.0 µM). Also, the growth inhibition in test [5] (setting [7]) is 99% (active); in test [5] (setting [8]), 99% (active); in test [5] (at 50.0 µM) it was 99.5% (active); in test [6] (setting [7]), 99% (active); in test [6] (setting [8]), 99% (active); in test [6] (at 50.0 µM) it was 99.2% (active).

On to `O=C(O)C(SC1=NNC2(C(=O)N1)c1ccccc1-c1ccccc12)SC1=NNC2(C(=O)N1)c1ccccc1-c1ccccc12`, for which the growth inhibition in test [1] (setting [7]) is 4%; in test [1] (setting [8]) it was 96% (active); in test [1] (at 50.0 µM), 97.5% (active); in test [2] (setting [7]), -19%; in test [2] (setting [8]) it was 92% (active); in test [2] (at 50.0 µM) it was 96.3% (active). For the same molecule, the growth inhibition in test [3] (setting [7]) was 2%; in test [3] (setting [8]), 96% (active); in test [3] (at 50.0 µM), 97.4% (active); in test [4] (setting [7]), 4%; in test [4] (setting [8]), 66%; in test [4] (at 50.0 µM) it was 95.8% (active). For the same molecule, the growth inhibition in test [5] (setting [7]) was 9%; in test [5] (setting [8]) it was 93% (active); in test [5] (at 50.0 µM) it was 98% (active); in test [6] (setting [7]) it was -15%; in test [6] (setting [8]), 95% (active); in test [6] (at 50.0 µM) it was 97.3% (active).

The record behind these values is PubChem BioAssay (NCI).
